Screening results (PubChem)
This is one part of a sample in which hits are shown more often than they occur.
Methyltransferases: Primary Screen for Target Class Profiling of Small Molecule Inhibitors of Methyltransferases | calls only at 40 µM | actives 3.9% (n = 25,000) | AID 1745853, 2022 | purified enzyme, MTase-Glo SAH luminescence; stronger effect = lower value; call rule not given here
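Each enzyme was reacted with SAM and its substrate, with compounds tested once at 40 uM; SAH formed was read by MTase-Glo luminescence.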
Active calls of the source: *; i = inactive; + = active, no number; ! = a repeat was not active. On the % scale 0 is the no-effect control and ±100 the full control effect.

SMILES	Methyltransferases
Cc1ccc(N2C(=O)CSc3c(c4ccccc4n3C)C2C(=O)NCc2ccc(F)cc2)cc1C (configuration not stated)	i
COc1cc(OC)cc(-c2nc(-c3ccc(S(=O)(=O)N4CCC(C)CC4)cc3)no2)c1	i
COc1cc2c(Nc3ccc(Br)cc3F)ncnc2cc1OCC1CCN(C)CC1	+
CN(C)c1nc(NC2CCC(NC(=O)c3ccc(F)c(F)c3)CC2)nc2ccccc12 (configuration not stated)	+
Cc1ccc(CNC(=O)Cn2nc3n(C)c(=O)c4ccc(C(=O)NCC(C)C)cc4n3c2=O)cc1	i
CCCCOc1ccccc1-c1cc2n(n1)CC(C)(C(=O)NC1CCCCCC1)N(CC)C2=O (configuration not stated)	i
O=C(Nc1cccc(Nc2cc(Nc3cccc(C(F)(F)F)c3)ncn2)c1)C1CC1	+
COc1ccc(/C=C/c2nc(NCCCN(C)C)c3ccccc3n2)cc1	+
COc1cc(C(O)C2COC(c3ccc(OC4OC(CO)C(O)C(O)C4O)c(OC)c3)C2CO)ccc1O (configuration not stated)	i
COC(=O)CCSC/C=C(\C)CCn1cc(CCc2ccc(-c3ccccc3)cc2)nn1	+!
COc1ccccc1CNC(=O)C1(C)Cn2nc(-c3ccccc3)cc2C(=O)N1Cc1ccc(F)cc1 (configuration not stated)	i
COc1ccc(NC(=O)Cn2nc3n(CCC(C)C)c(=O)c4ccccc4n3c2=O)cc1OC	i
COc1cccc(C(=O)NCCN2CCN(c3ccc(Cl)cc3)CC2)c1	i
O=C(Cn1nc2n(CCc3ccccc3)c(=O)c3ccccc3n2c1=O)Nc1cccc(F)c1	i
O=C(N[C@H](c1ccccc1)C1CC(O)C1)c1ccc(-n2cccn2)cc1 (some centres not stated)	i
CCOC(=O)c1cc2n(n1)CC(C)(C(=O)NCCCOC)N(c1ccc(F)cc1C)C2=O (configuration not stated)	i
CC1(C(=O)NC2CCCC2)Cn2c(nc3ccccc32)C(=O)N1Cc1ccc2c(c1)OCO2 (configuration not stated)	i
CCc1ccccc1NC(=O)Cn1c(=O)oc2cc(S(=O)(=O)N3CCCCC3C)ccc21 (configuration not stated)	i
O=C(O)Cc1ccc(O)c(O)c1	+
COc1ccc(-c2n[nH]n3c2nc(=O)c2ccc(C(=O)NCc4ccc(F)cc4)cc23)cc1	i
Cc1ccc(NC(=O)Cn2nc3n(C)c(=O)c4ccc(C(=O)NC5CCCC5)cc4n3c2=O)cc1F	i
Cc1ccc(CN2C(=O)c3cc4occc4n3CC2(C)C(=O)NC2CCCCC2)cc1 (configuration not stated)	i
O=C(CCc1nnc2n(Cc3ccc(Cl)cc3)c(=O)c3ccccc3n12)NCc1cccnc1	i
CC1(C(=O)NC2CCCCCCC2)Cn2c(cc3sccc32)C(=O)N1Cc1ccc(Cl)cc1 (configuration not stated)	i
Cc1cc2[nH]c(=O)[nH]c2cc1S(=O)(=O)Nc1cccc(F)c1	i
SMILES	Methyltransferases
CCN1C(=O)c2cc(C(=O)Nc3ccc(F)cc3)nn2CC1(C)C(=O)NC1CCCC1 (configuration not stated)	i
C=CCn1c(=O)c2cnc(Nc3ccc(N4CCN(C)CC4)cc3)nc2n1-c1cccc(C(C)(C)O)n1	+
CN(C)c1ccc(CNC(=O)CCCn2ccc3cc(S(=O)(=O)N4CCCC4)ccc32)cc1	i
COc1ccccc1CNC(=O)C1(C)Cn2nc(-c3ccccc3)cc2C(=O)N1Cc1ccc2c(c1)OCO2 (configuration not stated)	i
CNc1nc(Nc2ccc(C(=O)N3CCOCC3)cc2OC)nc2[nH]cc(Cl)c12	i
CCCn1c(=O)c2ccc(C(=O)NC3CCCC3)cc2n2c(=O)n(C)nc12	i
COc1ccc(N(C)c2nc(C)nc3ccccc23)cc1	i
CC(C)n1c(=O)c2ccc(C(=O)NC3CCCC3)cc2n2c(=O)n(CC(=O)NCc3ccccc3)nc12	i
COc1cc(-c2ccc(O)cc2)c(OC)c(O)c1C1=CC(=O)OC1CC(=O)O (configuration not stated)	i
CC(C)NC(=O)c1ccc2c(=O)n(Cc3ccccc3)c3nnc(SCc4ccccc4)n3c2c1	i
Cc1c(Cl)cccc1N1C(=O)c2cc3occc3n2CC1(C)C(=O)NC1CCCCC1 (configuration not stated)	i
CC(C)OCCCN1C(=O)c2ccc(-c3ccco3)n2CC1(C)C(=O)NC1CCCCCCC1 (configuration not stated)	i
Cc1ccc(CNC(=O)c2ccc3c(=O)nc4c(-c5cccc(C)c5)n[nH]n4c3c2)cc1	i
CCCn1c(=O)c2cc(F)ccc2n2c(SCC(=O)Nc3cccc(Cl)c3)nnc12	i
COc1ccc(-c2cc(C(=O)NCC3CC3)c3c(C4CCNC4)noc3n2)cc1 (configuration not stated)	i
CCCn1c(=O)c2ccc(C(=O)NCC(C)C)cc2n2c(=O)n(CC(=O)N(C)c3ccc(F)cc3)nc12	i
COc1cccc(C(=O)Cn2nc3n(C)c(=O)c4ccc(C(=O)NC5CCCCC5)cc4n3c2=O)c1	i
CC(C)NC(=O)c1ccc2c(=O)n(Cc3ccccc3)c3nn(Cc4cccc(F)c4)c(=O)n3c2c1	i
Cc1cc(Cl)ccc1N1C(=O)c2cc(C(C)(C)C)nn2CC1(C)C(=O)NCc1ccccc1 (configuration not stated)	i
Cc1cc2c(N3CCCC3)nc(N3CCCC3)nc2n1C	+
O=C(O)CNC(=O)C(CS)Cc1ccccc1 (configuration not stated)	+
CN1CCc2cc(NC(=O)Nc3cccnc3)ccc21	i
COc1ccc(-c2cc(C(O)C3CCCCN3)c3ccccc3n2)cc1 (configuration not stated)	i
CCCN1C(=O)c2cc(C(=O)NCc3ccc(OCC)cc3)nn2CC1(C)C(=O)NC1CCCC1 (configuration not stated)	i
Cc1ccc(N2C(=O)c3ccc(-c4ccco4)n3CC2(C)C(=O)NCc2ccc(Cl)cc2)cc1 (configuration not stated)	i
CCOc1ccccc1CN1C(=O)c2ccc(-c3ccco3)n2CC1(C)C(=O)NC1CCCCC1C (configuration not stated)	i
O=C(CCc1nnc2n(Cc3ccc(F)cc3)c(=O)c3ccccc3n12)N1CCC(Cc2ccccc2)CC1	i
Cc1ccc(Cn2c(=O)c3ccccc3n3c(CCC(=O)NC4CCCCC4)nnc23)cc1	i
CCN(CC)c1ccc2c(O)c(C=Nc3ccc(CC(=O)O)c(-c4c5c(nc6ccccc46)CCC(C(=O)NN)C5)c3)c(=O)oc2c1 (configuration not stated)	+
COc1ccc(-c2cc3n(n2)CC(C)(C(=O)NC2CCCCC2)N(CCc2ccccc2)C3=O)cc1 (configuration not stated)	i
